# Laboratory results taken from PubChem BioAssay AID720650 (Broad Institute, 2013).
# Values without a mark were called inactive. Active and inactive are the calls of the source. No rule for the calls is given here.
# Test: Biochemical counterscreen for C difficile toxins, absence of UDPG, inhibitor dose response (AID 720650)
# Settings: series mostly up to 19.5 µM
row,SMILES,AC50
1,Cc1ccc(S(=O)(=O)Oc2cccc(/C=N/Nc3ccc(C(=O)O)cc3)c2)cc1,> 39 µM
2,COC(=O)[C@@]12CCCCN1[C@H](c1ccc(-c3ccccc3)c(OC)c1)[C@H]1C(=O)N(C)C(=O)[C@H]12,inactive
3,CSc1nc(Cl)cc(Nc2ccc(O)cc2)n1,inactive
4,CCC(=O)N1CC[C@@H]2[C@H]1c1cc(-c3ccc(OC)cc3)ccc1N(C)[C@H]2CO,> 20 µM
5,COc1ccccc1N1CC(O)=C(c2nc3ccccc3s2)C1=N,> 39 µM
6,CN(C)c1ccc(Cl)c(NC(N)=S)c1,19.2 µM (active)
7,O=C(C[C@@H]1CC[C@@H]2[C@H](COC[C@@H](O)CN2C(=O)Nc2ccc(Cl)c(Cl)c2)O1)NCc1ccncc1,inactive
8,CC(C)NC(=O)N1CC[C@@H]2[C@H]1c1cc(-c3ccccc3)ccc1N(C)[C@H]2CO,5.77 µM (active)
9,COc1ccc(/C=C2\CCC(C3CCCC3)C2=O)cc1 (stereo not drawn),inactive
10,CC1CC(=O)N(c2ccc(NCCc3ccc(O)cc3)c([N+](=O)[O-])c2)C1=O (stereo not drawn),inactive
11,CC(C)CC(=O)N1CCN(Cc2ccc(Br)cc2)CC1,inactive
12,Cc1cc(C(=O)Nc2ncc(C)s2)c2ccccc2n1,inactive
13,Cc1cc(N2CCCC2=O)cc(C)c1S(=O)(=O)Nc1c(C)nn(C)c1C,inactive
14,CNC(=O)C1CCN(S(=O)(=O)c2c(C)noc2/C=C/c2cccc(OC)c2)CC1,inactive
15,COc1ccc(/C=C/c2onc(C)c2S(=O)(=O)N2CCC(C(=O)N3CCCCCC3)CC2)cc1,inactive
16,O=C(CCn1c(=O)oc2cc(Cl)ccc21)Nc1ccc(O)cc1,4.49 µM (active)
17,CN(C)CCCNC(=O)C[C@H]1CC[C@@H]2[C@@H](COc3ccc(NC(=O)c4ccc5c(c4)OCO5)cc3C(=O)N2C)O1,inactive
18,O=C(C[C@@H]1CC[C@H]2[C@@H](COC[C@@H](O)CN2C(=O)c2ccccn2)O1)NC1CCC1,inactive
19,COc1cc(/C=N/NC(=O)c2cccc([N+](=O)[O-])c2)ccc1O,inactive

row,SMILES,AC50
1,CCCCn1c(N)c(N(CCOC)C(=O)CSc2nnc(-c3ccco3)n2CC)c(=O)[nH]c1=O,inactive
2,O=c1c(OC2OC(CO)C(O)C(O)C2O)c(-c2ccc(O)c(O)c2)oc2cc(O)cc(O)c12 (stereo not drawn),inactive
3,COc1cc(/C=C/C(=O)c2ccc([N+](=O)[O-])o2)ccc1O,inactive
4,Cc1ccc(C(=O)Nc2ccc(N3CCCCC3)cc2)cc1,inactive
5,O=C(OCC(=O)N1CCCc2ccccc21)c1ccc(C(F)(F)F)cc1,inactive
6,CC1CN=C(Nc2cccc(S(=O)(=O)N(C)C)c2)S1 (stereo not drawn),inactive
7,COc1ccc(C2=NS(=O)(=O)N(C)C(C(=O)NC(C)c3ccccc3)=C2)cc1OC (stereo not drawn),inactive
8,Cc1nn(CCOc2ccccc2)c(=O)n1-c1ccc(Cl)cc1,inactive
9,COc1ccccc1-n1c(SCC(=O)O)nc2c(sc(=S)n2-c2ccc(C)c(C)c2)c1=O,> 39 µM
10,Cc1ccc(S(=O)(=O)N2CC(CO)=CCC2c2ccccc2)cc1 (stereo not drawn),8.79 µM (active)
11,Cc1cc(C)c(C)c(S(=O)(=O)N2CCCCC2C(=O)O)c1C (stereo not drawn),> 39 µM
12,O=c1[nH]c(CSc2nnc(Cc3ccccc3)o2)nc2ccccc12,inactive
13,COc1cc(/C=N/NC(=O)C2COc3ccccc3O2)ccc1O (stereo not drawn),inactive
14,CN(CCN1CCOCC1)C(=O)CC1C(=O)NCCN1Cc1ccccc1C(F)(F)F (stereo not drawn),inactive
15,CCCNC(=O)Nc1ccc2c(c1)C(=O)N(C)[C@H]1CC[C@H](CC(=O)NC3CCC3)O[C@@H]1CO2,inactive
16,C[C@@H]1CN([C@H](C)CO)S(=O)(=O)c2ccc(-c3ccncc3)cc2O[C@@H]1CN(C)Cc1ccc(Oc2ccccc2)cc1,inactive
17,Cc1ccc(C)c2sc(NC(=O)c3ccc(N4C(=O)CCC4=O)cc3)nc12,inactive
18,Cc1cccc(/C=C/c2onc(C)c2S(=O)(=O)N2CCC(C(=O)NC(C)C)CC2)c1,inactive
19,Nc1ncnc2[nH]c(=S)[nH]c12,> 39 µM
